# From PubChem BioAssay (Tox21)
# Results filed as inconclusive are left out. Calls of active or inactive are those of the source. The call rests on the fitted dose curve; in most records, active means well fitted cell-killing curve with a large enough effect in the repeat runs; inconclusive means weak or mixed curves; inactive means flat fitted curve, though single readings scatter.
# Assay: qHTS assay to identify small molecule antagonists of the TGF-beta/Smad signaling pathway - cell viability counter screen (AID 1346824); further: nearly all actives have a fitted effect of over 50% in size
# Details: SBE-bla HEK293T viability, CellTiter-Glo luminescence; series mostly up to 76.8 µM; viability change, negative = cytotoxic: at the top concentration
# Excerpt: U.S. Tox21 Program National Center for Advancing Translational Sciences [NCATS] NIH Chemical Genomics Center [NCGC] U.S. Environmental Protection Agency [EPA] National Institutes of Environmental Health Sciences [NIEHS] National Toxicology Program [NTP] U.S. Food and Drug Administration [FDA] Tox21 Assay Overview: Transforming growth factor beta (TGF-beta) superfamily consists of a large number of structurally related dimeric proteins that act as hormones or local mediators in regulating a wide range of biological functions. This superfamily includes TGF-betas themselves, the bone morphogenetic proteins (BMPs) and the activins. These ligands induce oligomerization of serine/threonine receptor kinases and phosphorylate the cytoplasmic signaling molecules of Smad protein family. CellSensor SBE-bla HEK 293T cell line (Life Technologies, Carlsbad, CA), responsive to TGF-beta was used to screen Tox21 10K compound library for identification of agonists/antagonists of the Smad signaling pathway. This cell line contains a beta-lactamase reporter gene under control of the Smad binding element (SBE) stably integrated into HEK 293T cells. Also cytotoxicity of the compounds was tested in parallel by measuring the cell viability using CellTiter-Glo assay system in the same wells.
# Tox21 Assay Protocol Summary: SBE-bla HEK 293T cells were dispensed at 4,000/well in 5 uL of assay medium into black wall/clear-bottom 1536-well plates using a Multidrop Combi (ThermoFisher Scientific, Waltham, MA) dispenser. After the assay plates were incubated at 37 C and 5% CO2 for an overnight, 23 nL of compounds dissolved in DMSO, positive controls or DMSO only was transferred to the assay plate by a Pintool station (Kalypsys, San Diego, CA). Compound transfer was followed by the addition of 1 uL of 0.25 ng/mL TGF-beta1 or assay buffer using two separate tips of Flying Reagent Dispenser (FRD, Aurora Discovery, San Diego, CA). The assay plates were incubated at 37 C and 5% CO2 for 5 hr. One uL of LiveBLAzer B/G FRET substrate (Life Technologies) was added using a Flying Reagent Dispenser (FRD, Aurora Discovery, San Diego, CA) and the plates were incubated at room temperature for 2 hr. Fluorescence intensity (405 nm excitation, 460 nm and 530 nm emissions) was measured using an Envision plate reader (PerkinElmer, Shelton, CT). For cytotoxicity read, 4 uL of CellTiter-Glo reagent (Promega Corporation, Madison, WI) was added to each well of the assay plates using FRD. After 30 min incubation at room temperature, the luminescence intensity was measured using ViewLux plate reader (PerkinElmer).
# On the % scale 0 is the no-effect control and ±100 the full control effect.
row,SMILES,"viability change, negative = cytotoxic"
1,Nc1ccc(N=Nc2ccccc2)c(N)c1,-11.8% (inactive)
2,N#CCc1ccc(Cl)cc1Cl,-2.11% (inactive)
3,CCCCCCCC/C=C\CCCCCCCCO,-16.5% (inactive)
4,CN1CCCC(CC2c3ccccc3Sc3ccccc32)C1 (stereo not given),-13.5% [at 35.3 µM] (inactive)
5,C[C@]1(Cn2ccnn2)[C@H](C(=O)O)N2C(=O)C[C@H]2S1(=O)=O,2% [at 35.3 µM] (inactive)
6,OC1(c2ccccc2)CCNCC1,5.97% [at 35.3 µM] (inactive)
7,CN1CC(=O)N2[C@H](c3ccc4c(c3)OCO4)c3[nH]c4ccccc4c3C[C@@H]2C1=O,-4.46% [at 35.3 µM] (inactive)
8,c1cc(N(CC2CO2)CC2CO2)ccc1Cc1ccc(N(CC2CO2)CC2CO2)cc1 (stereo not given),13.2% (inactive)
9,CC1(C)[C@@H](OC(=O)CCC(=O)O)CC[C@]2(C)[C@H]3C(=O)C=C4[C@@H]5C[C@@](C)(C(=O)O)CC[C@]5(C)CC[C@@]4(C)[C@]3(C)CC[C@@H]12,-5.08% [at 35.3 µM] (inactive)
10,Clc1ccc(Nc2nnc(Cc3ccncc3)c3ccccc23)cc1,4.55% [at 35.3 µM] (inactive)
11,Oc1cccc(Nc2ccccc2)c1,-7.33% (inactive)
12,C[C@@H](CN(C)C)CN1c2ccccc2Sc2ccccc21,-2.19% [at 35.3 µM] (inactive)
13,COc1cc(N)c(Cl)cc1C(=O)NC1CCN(CCCOc2ccc(F)cc2)CC1OC (stereo not given),-0.938% [at 35.3 µM] (inactive)
14,CN(C)CCC=C1c2ccccc2C=Cc2ccccc21,0.529% [at 35.3 µM] (inactive)
15,CC(CN(C)C)C(C)(O)Cc1ccc(Cl)cc1 (stereo not given),-13.8% [at 35.3 µM] (inactive)
16,CCCCCCCCCI,4.42% (inactive)
17,C=C1C[C@@]23CC[C@H]4[C@@](C)(CCC[C@@]4(C)C(=O)O[C@@H]4O[C@H](CO)[C@@H](O)[C@H](O)[C@H]4O)[C@@H]2CC[C@]1(O[C@@H]1O[C@H](CO)[C@@H](O)[C@H](O[C@@H]2O[C@H](CO)[C@@H](O)[C@H](O)[C@H]2O)[C@H]1O[C@@H]1O[C@H](CO)[C@@H](O)[C@H](O)[C@H]1O)C3,-0.21% (inactive)
18,CC(=O)N/N=C/c1ccc([N+](=O)[O-])o1,-1.8% [at 35.3 µM] (inactive)
19,CCCCCCC(C)(C)C(=O)O,-4.38% (inactive)
20,CCOC(=O)/C=C/C(=O)OCC,-14.5% (inactive)

row,SMILES,"viability change, negative = cytotoxic"
1,CN1CCCC(n2nc(Cc3ccc(Cl)cc3)c3ccccc3c2=O)CC1 (stereo not given),-12.3% [at 35.3 µM] (inactive)
2,O=C(O)C[C@H](NC(=O)OCc1ccccc1)C(=O)O,3.03% (inactive)
3,O=c1[nH]ncc2ccccc12,2.49% (inactive)
4,CCCC(=O)C(=O)O,-16% (inactive)
5,C[C@H]1c2cccc(O)c2C(O)=C2C(=O)[C@]3(O)C(O)=C(C(N)=O)C(=O)[C@@H](N(C)C)[C@@H]3[C@@H](O)[C@@H]21,0.559% [at 35.3 µM] (inactive)
6,Cc1ccc(C(C)(C)O)cc1,4.58% (inactive)
7,COc1cc(C(=O)NCCCCCC(=O)O)cc(OC)c1OC,17.7% [at 35.3 µM] (inactive)
8,O=C1NCCN1CCO,8.92% (inactive)
9,COc1ccc(OC(=O)N(CC(=O)O)Cc2ccc(OCCc3nc(-c4ccccc4)oc3C)cc2)cc1,-8.62% [at 35.3 µM] (inactive)
10,CC1(C)S[C@@H]2[C@H](NC(=O)C(c3ccccc3)S(=O)(=O)O)C(=O)N2[C@H]1C(=O)O (stereo not given in full),8.09% [at 35.3 µM] (inactive)
11,CC(C)Nc1cccnc1N1CCN(C(=O)c2cc3cc(NS(C)(=O)=O)ccc3[nH]2)CC1,13.7% [at 35.3 µM] (inactive)
12,CC(CC1c2ccccc2CCc2ccccc21)CN(C)C (stereo not given),-4.67% [at 35.3 µM] (inactive)
13,CCCC(C(=O)OCCN(CC)CC)(c1ccccc1)c1ccccc1,-9.3% [at 35.3 µM] (inactive)
14,CCC(=O)C1CC(C(C)C)CC=C1C (stereo not given),2.86% (inactive)
15,CCC1NC(=O)c2cc(S(N)(=O)=O)c(Cl)cc2N1 (stereo not given),-15.2% [at 35.3 µM] (inactive)
16,C[C@@H]1CN(CCCn2c3ccccc3c3ccccc32)C[C@H](C)N1,-13.3% [at 35.3 µM] (inactive)
17,c1ccc2c(c1)CCc1ccccc1N2,-18.6% [at 35.3 µM] (inactive)
18,O=C(CCc1ccc(O)cc1)c1c(O)cc(O)cc1O,3.86% (inactive)
19,O=C1Cc2cc(Cl)ccc2N1,-1.33% [at 35.3 µM] (inactive)
20,CCCCCCCC/C=C\CCCCCCCCCCCC(=O)O,-7.6% (inactive)
